# Measurements from PubChem BioAssay (NCATS).
# Results filed as inconclusive are left out. Entries that show only a call come without a potency. Activity calls are given as the source filed them. Calls come from the whole dose curve; as a rule, active = well fitted inhibition curve with a large enough effect; inconclusive = small, poorly fitted or top-dose-only effect; inactive = flat fitted curve, though single readings scatter.
# Target: Phospholipid hydroperoxide glutathione peroxidase GPX4 (Homo sapiens) (UniProt P36969)
# Test: Primary qHTS Assay for Inhibitors of Recombinant Selenoprotein Glutathione Peroxidase 4 (GPX4) (AID 1845192); note: nearly all actives have a fitted effect of over 65% in size
# Conditions: recombinant GPX4, GR-coupled NADPH fluorescence, 15 min; series mostly up to 50 µM
# Text: Assay Provider: Elias S.J. Arner MD PhD.
# Department of Medical Biochemistry and Biophysics
# Karolinska Institutet, Solna, Stockholm, Sweden
# Selenoprotein glutathione peroxidases (GPX), like the ubiquitously expressed GPX1 and the ferroptosis modulator GPX4, enact their antioxidant activities by reducing hydroperoxides using glutathione. […] GPX1 and GPX4 inhibitors have thus shown promise as anti-cancer agents. Existing inhibitors are often promiscuous, or modulate GPX activity only indirectly, so novel direct inhibitors identified through screening against GPX1 and GPX4 could be valuable. Here, we developed optimized glutathione reductase (GR)-coupled GPX assays for the biochemical high-throughput screen (HTS) of almost 12,000 compounds with known mechanisms of action. Initial hits were triaged using a GR counter-screen, assessed for isoform specificity using a separate GPX2 assay, and were assessed for general selenocysteine-targeting activity using a thioredoxin reductase (TXNRD1) assay. With this suite of assays, we identified novel GPX1/GPX2- and GPX4-specific inhibitors and can here present a validated pipeline for future discovery research for selenoprotein-targeting agents.
# SEQUENCE No. (e.g., 1, 2, 3, etc.); […] (e.g., Cells, Incubation, Reagent, etc.); VALUE; DESCRIPTION.
# 1; Reagent 1; 3 uL; 333.33 nM GPx4 enzyme or no enzyme control in 1536-well, black, solid Greiner assay plate.
# 2; Compound; 25 nL; Kalypsis pin tool (Wako USA) equipped with a 1536-well pin head.
# 3; Incubation; 30 min; room temperature.
# 4; Reagent 2; 1 uL; 500 nM GR, 5 mM GSH, 2.5 mM NADPH solution
# 5; Reagent 3; 1 uL; 2.5 mM CHP in 50% EtOH.
# 6; Detection; Fluorescence; ViewLux microplate reader, excitation 340 nm and emission 450 nm.
# 7; Incubation; 15 min; room temperature.
# 8; Detection; Fluorescence; ViewLux microplate reader, excitation 340 nm and emission 450 nm.
# NOTES (numbers refer to Sequence numbers above)
# 1. 3 µL of 333.33 nM GPX4 and 0.016% BSA in assay buffer (50 mM Tris-HCl, 2 mM EDTA (pH 7.5), 150 mM NaCl) was added to columns 3-48 of 1536-well plates using a BioRAPTR Flying Reagent Dispenser (Let's Go Robotics (LGR), Carlsbad, CA). A no-enzyme control (0.01% BSA in TES assay buffer) was added to columns 1-2.
# 2. 25 nL, library and DMSO controls were added to each well with a pin tool (Kalypsys).
# 3. The assay plates were incubated for 30 minutes at room temperature.
# 4. 1 µL of master mix (500 nM glutathione reductase (GR), 5 mM reduced glutathione (GSH), 2.5 mM NADPH in assay buffer) was added.
# 5. 1 µL of cumene hydroperoxide (CHP) ([2.5 mM] in 50% EtOH) was then added within 5 minutes to initiate the reaction. Final concentrations were: 200 nM GPX4, 1 mM GSH, 0.5 mM CHP, 0.5 mM NADPH, 100 nM GR, 0.01% BSA.
# 6. Initial fluorescence readout (t=0) at 340/450 nm was measured using a ViewLux multimodal detector (PerkinElmer, Waltham, MA).
# 8. Endpoint fluorescence readout (t=15) at 340/450 nm was measured 15 min after room temperature incubation.
# Sequence of Phospholipid hydroperoxide glutathione peroxidase GPX4 (Homo sapiens) (P36969 whole entry, looked up): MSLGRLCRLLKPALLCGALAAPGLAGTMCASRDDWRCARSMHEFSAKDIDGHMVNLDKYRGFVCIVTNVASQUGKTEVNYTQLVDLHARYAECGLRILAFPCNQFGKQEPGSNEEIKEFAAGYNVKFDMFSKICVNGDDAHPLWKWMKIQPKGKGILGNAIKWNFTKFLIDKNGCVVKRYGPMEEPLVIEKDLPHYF
row,SMILES,Potency
1,Cc1ccc(C(=O)Oc2ccc(C(O)CNC(C)(C)C)cc2OC(=O)c2ccc(C)cc2)cc1 (stereo not given),inactive
2,CCOC(=O)c1cc(=O)c2c(OCC(COc3cccc4oc(C(=O)OCC)cc(=O)c34)OC(=O)[C@@H](N)CCCCN)cccc2o1,inactive
3,CC(=O)O[C@@H]1C(=O)O[C@@H]2[C@H]1OC(=O)[C@@H]2OC(C)=O,inactive
4,COC(=O)C1=C(C)NC(C)=C(C(=O)OCCc2ccc(N3CCN(C(c4ccccc4)c4ccccc4)CC3)cc2)C1c1cccc([N+](=O)[O-])c1 (stereo not given),inactive
5,CCCCC(CC)CNC(=O)CC(C)OC(=O)CCC(=O)O (stereo not given),inactive
6,CC(C)=CCC/C(C)=C/CC/C(C)=C/CCC(=O)OC/C=C(\C)CCC=C(C)C,inactive
7,O=C(O)CCC(=O)OC[C@@H](NC(=O)C(Cl)Cl)[C@H](O)c1ccc([N+](=O)[O-])cc1,inactive
8,COC(=O)CCCCC(CCSS/C(CCO)=C(\C)N(C=O)Cc1cnc(C)nc1N)SC(C)=O (stereo not given),inactive
9,CC(=O)N[C@@H](CCC(N)=O)C(=O)O,inactive
10,Cc1ccc(Cl)c(OCC(O)CNC(C)(C)C)c1 (stereo not given),inactive
11,CC(=O)Nc1ccc(S(=O)(=O)Nc2cc(C)on2)cc1,inactive
12,CCO[C@H](Cc1ccc(OCCc2ccc(OS(C)(=O)=O)cc2)cc1)C(=O)O,inactive
13,O=c1[nH]c(=O)n([C@H]2O[C@H](CO)[C@@H](O)[C@@H]2O)cc1/C=C\Br,inactive
14,CCCC(=O)O[C@]1(C(=O)CCl)[C@@H](C)C[C@H]2[C@@H]3CCC4=CC(=O)C=C[C@]4(C)[C@@]3(F)C(=O)C[C@@]21C,inactive
15,CCOC(=O)NNc1ccc(N(CC)CC(C)O)nn1 (stereo not given),inactive
16,C[C@H]1C[C@H]2[C@@H]3CCC4=CC(=O)C=C[C@]4(C)[C@H]3C(=O)C[C@]2(C)[C@@]1(O)C(=O)CO,inactive
17,CC(=O)Nc1ccn(C2COC(COC(=O)c3ccccc3)O2)c(=O)n1 (stereo not given),inactive
18,CC(=O)N(CC(O)CO)c1c(I)c(C(=O)NCCO)c(I)c(C(=O)NCC(O)CO)c1I (stereo not given),inactive
19,O=[N+]([O-])c1ccc(-c2nc(-c3ccc(F)cc3)c(-c3ccncc3)[nH]2)cc1,inactive
20,C[C@@H](C1=C(CCN(C)C)Cc2ccccc21)c1ccccn1,inactive

row,SMILES,Potency
1,CCOC(=O)Oc1ccc(CCNC(=O)[C@H](CCSC)NC(C)=O)cc1OC(=O)OCC,inactive
2,CN1[C@@H]2CC[C@H]1CC(NC(=O)n1c(=O)[nH]c3ccccc31)C2 (stereo not given in full),inactive
3,CC(=O)OCC[N+](C)(C)C,inactive
4,CCCCCC(=O)O[C@]1(C(C)=O)CC[C@H]2[C@@H]3CCC4=CC(=O)CC[C@]4(C)[C@H]3CC[C@@]21C,inactive
5,COc1ccccc1N1CCN(CCN2C(=O)CC3(CCCC3)CC2=O)CC1,inactive
6,C[N+](C)(C)CCO,inactive
7,COc1cc(NS(=O)(=O)c2ccc(N)cc2)nc(C)n1,inactive
8,O=C1NC(c2cccc([N+](=O)[O-])c2)=CCN1c1ccccc1O,inactive
9,CCCc1ccc(OCC(=O)N2CCN(C(=O)COc3ccc(CCC)cc3OC)CC2)c(OC)c1,inactive
10,COc1ccc2c(c1)c(CC(=O)OC/C=C(\C)CC/C=C(\C)CCC=C(C)C)c(C)n2C(=O)c1ccc(Cl)cc1,inactive
11,CCN1CCN(C(=O)N[C@@H](C(=O)N[C@@H]2C(=O)N3[C@@H]2SC(C)(C)[C@H]3C(=O)O)c2ccccc2)C(=O)C1=O,inactive
12,Nc1ncnc2n[nH]c(Nc3ccc(F)cc3)c12,inactive
13,Cc1ccc(/C=N/n2c(-c3ccccc3)csc2=S)cc1,inactive
14,CCN1C(=O)c2ccccc2C1Nc1ccc(OCCN2CCCCC2)cc1 (stereo not given),inactive
15,Cc1cc(O)c2c(O)c3c(O)cccc3cc2c1,inactive
16,C[N+](C)(CCOc1ccccc1)Cc1cccs1,inactive
17,C/C(=N/NC(=O)c1ccncc1)C(=O)O,inactive
18,Oc1ccccc1,inactive
19,NC(=O)NC1N=C([O][Al])NC1=O (stereo not given),inactive
20,CN1CCCN=C1/C=C/c1cccs1,inactive
